In PubChem BioAssay (NCI):
Where “and” joins values, the source holds several entries; their conditions need not be identical. Equal entries are not always repeated. About 83,000 compounds went through this panel and 20% of them were active in at least one assay; those are over-represented in the sample as a whole.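 Percent growth is the endpoint: 0 to 100 indicates growth inhibition (40 means 60% inhibition), 0 means no net growth, and negative values indicate cell death.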 Calls of active or inactive are those of the source. How the source made its calls: active means growth percent below 10; inactive means the rest. Starred links: 1 amine or outer side, 2 acyl side, 3 side chain; linkers in the order of their positions; H or OH if unused. Positions of bridges follow the written chain, without caps; N, C: chain ends. Non-standard residues stand in square brackets, D forms with d. Residues, ends and D or L forms follow the SMILES beside them. Chains are numbered I, II in the order given. Actinocin(9to1) = Cc1c2oc3c(C)ccc(C(=O)[*:1])c3nc-2c(C(=O)[*:2])c(N)c1=O; aThr = C[C@H](O)[C@H](N)C(=O)O; NMeV = CN[C@H](C(=O)O)C(C)C; Sar = CNCC(=O)O

test system: KM12 colon; experiment: NCI-60 one-dose screen, 48 h (100 = growth as untreated, 0 = no growth, -100 = all killed); settings: 10 µM

SMILES	growth
CCCCCCCCCCCCCCCCCN	110% (inactive)
BrC/C=C/C[P+](c1ccccc1)(c1ccccc1)c1ccccc1	16.1% (inactive)
O=c1[nH]cc(F)c(=O)[nH]1	47% (inactive) and 42.4% (inactive)
CSc1ccc2c(c1)C(N1CCN(C)CC1)Cc1ccccc1S2 (centres undefined)	21.4% (inactive)
S=c1[nH]nc(Cc2ccccc2)c(=S)[nH]1	93.2% (inactive)
COc1cc(C(C)(C)C)cc(OC)c1C(O)(c1c(OC)cc(C(C)(C)C)cc1OC)c1c(OC)cc(C(C)(C)C)cc1OC	-80.8% (active)
Cc1c2oc3c(C)ccc(C(=O)N[C@@H]4C(=O)N[C@H](C(C)C)C(=O)N5CCC[C@H]5C(=O)N(C)CC(=O)N(C)[C@@H](C(C)C)C(=O)O[C@H]4C)c3nc-2c(C(=O)N[C@@H]2C(=O)N[C@H](C(C)C)C(=O)N3CCC[C@H]3C(=O)N(C)CC(=O)N(C)[C@@H](C(C)C)C(=O)O[C@H]2C)c(N)c1=O (I: [aThr][dV]P[Sar][NMeV] / II: [aThr][dV]P[Sar][NMeV]; ester I:1-I:C, II:1-II:C; linker I:N-II:N via Actinocin(9to1))	0.211% (active)
CN(C)CCC(=O)c1c[nH]c2ccccc12	102% (inactive)
Cc1cc(NCCCN(C)C)c2ccc3c(ccc4c(NCCCN(C)C)cc(C)nc43)c2n1	-97.6% (active)
CN1CCN(c2ccc3nc(-c4ccc5nc(-c6ccc(O)cc6)[nH]c5c4)[nH]c3c2)CC1	106% (inactive)
Nc1ccc2cc(Br)c3ccccc3c2c1	32.6% (inactive)
O=C(/C(=C/c1ccccc1)CBr)c1ccccc1	88.5% (inactive)
N#C/C(=C1C=C/C(=N\O)C(Cl)=C\1)c1ccccc1	13.5% (inactive)
Cc1cnc(/C=N\NC(N)=S)c2cccc(N)c12	27.9% (inactive)
